Potency and activity (max response) data for 18 compounds are collected here from PubChem BioAssay (NCATS).

Experiment [1] in a line: Viability qHTS for spleen associated tyrosine kinase inhibitor (SYKi) naive MV4-11 cells (AID 1963823). Note: nearly all actives have a fitted effect of over 40% in size. Summed up:
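Cells: MV4-11, SYK inhibitor naive, 500 per well. Treatment: library compounds, 72 hr, 37 C, 5% CO2. Read-out: CellTiter-Glo luminescence after 10 min RT.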
(Quantitative high-throughput screening tests each substance at several concentrations.)

A short description of experiment [2]: Quantitative highthroughput screen to assess conditional lethalithy of NOMO1 cells grown in RPMI1640 with untreated serum (RPMI+s) (AID 1963876).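 For Viability: 100% = DMSO wells and 0% = empty wells without cells.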 Note: nearly all actives have a fitted effect of over 35% in size. Summed up:
(§1)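 Each medium arm—HPLM with 10% dialyzed FBS, or RPMI1640 with 5 mM glucose and 10% untreated or dialyzed FBS—was screened against an 11-point, 3-fold compound titration for 48 h at 37 °C, with CellTiter-Glo luminescence as endpoint.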

The nature of experiment [3]: Quantitative highthroughput screen to assess conditional lethalithy of NOMO1 cells grown in RPMI1640 with dialyzed fetal bovine serum (RPMI+ds) (AID 1963877).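 For Viability: series mostly up to about 46 µM; 100% = DMSO control wells and 0% = empty wells.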 Note: nearly all actives have a fitted effect of over 30% in size. Summed up:
as §1

The nature of experiment [4]: Quantitative highthroughput screen to assess conditional lethalithy of NOMO1 cells grown in Human Plasma-Like Medium with dialyzed fetal bovine serum (HPLM+ds) (AID 1963878).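 For Viability: 100% = DMSO wells and 0% = empty wells on each plate.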 Note: nearly all actives have a fitted effect of over 35% in size. Summed up:
as §1

Experiment [5] can be described thus: Quantitative highthroughput screen to assess conditional lethalithy of P12 Ichikawa cells grown in Human Plasma-Like Medium with dialyzed fetal bovine serum (HPLM+ds) (AID 1963879). For Viability: series mostly up to about 46 µM. Note: nearly all actives have a fitted effect of over 35% in size. To be noted: Potency: viability. Summed up: as §1
A short description of experiment [6]: Quantitative highthroughput screen to assess conditional lethalithy of P12 Ichikawa cells grown in RPMI1640 with dialyzed fetal bovine serum (RPMI+ds) (AID 1963880).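 For Viability: 100% = DMSO wells and 0% = empty wells on each plate.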 Note: nearly all actives have a fitted effect of over 35% in size. To be noted: Potency: P12-Ichikawa viability. Summed up:
as §1

A short description of experiment [7]: Quantitative highthroughput screen to assess conditional lethalithy of P12 Ichikawa cells grown in RPMI1640 with untreated serum (RPMI+s) (AID 1963881).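 For Viability: series mostly up to about 46 µM; 100% = DMSO wells and 0% = empty wells without cells.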 Note: nearly all actives have a fitted effect of over 35% in size. To be noted: Potency: viability. Summed up:
as §1

Experiment [8] can be described thus: Cellular viability qHTS for adrenocortical cancer (ACC) cell line SW-13 (AID 1963989).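 For activity (max response): cells grown in serum-free medium with ITS supplement; % is set by controls: 0 for no effect and ±100 for the full control effect.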 Note: nearly all actives have a fitted effect of over 65% in size. To be noted: SW-13 ACC cells viability, CellTiter-Glo, 48 h; activity (max response): hits give low values. Summed up:
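IC50 and maximal-response values come from four-parameter logistic fits of titration data. SW-13 cells in serum-free medium received compounds (up to 46 uM final) for 48 h before CellTiter-Glo luminescence.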

Experiment [9] is described as follows: Quantitative highthroughput screen to assess conditional lethalithy of SEM cells grown in Human Plasma-Like Medium with dialyzed fetal bovine serum (HPLM+ds) (AID 1963882). For Viability: series mostly up to about 46 µM. Note: nearly all actives have a fitted effect of over 35% in size. Summed up:
as §1

The nature of experiment [10]: Quantitative highthroughput screen to assess conditional lethalithy of SEM cells grown in RPMI1640 with unreated serum (RPMI+s) (AID 1963883).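 For Viability: 100% = DMSO wells and 0% = empty wells without cells.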 Note: nearly all actives have a fitted effect of over 35% in size. Summed up: as §1
A short description of experiment [11]: Quantitative highthroughput screen to assess conditional lethalithy of SEM cells grown in RPMI1640 with dialyzed fetal bovine serum (RPMI+ds) (AID 1963884).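 For Viability: series mostly up to about 46 µM; 100% = DMSO control wells and 0% = empty wells without cells.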 Note: nearly all actives have a fitted effect of over 35% in size. Summed up: as §1
Experiment [12] in a line: Cellular viability qHTS for adrenocortical cancer (ACC) cell line NCI-H295R (AID 1963990). Note: nearly all actives have a fitted effect of over 60% in size. Summed up: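 Adrenocortical carcinoma cells, suspended at 300 000 cells/mL in serum-free DMEM plus ITS, rested overnight before pin transfer of compound. After two days' incubation, ATP-dependent luminescence was recorded and curve-fitted.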

Several values for one entry are separate records, joined by “and”; a condition that tells them apart may be missing. Identical values can stand only once. Records with an inconclusive call do not appear. Unmarked numbers belong to inactive results. Activity calls are given as the source filed them. Calls come from the whole dose curve; as a rule, active = well fitted curve in the direction sought with a large enough effect; inconclusive = small, poorly fitted or top-dose-only effect, or another doubt; inactive = no such curve, though single readings can be large; an effect the other way counts as inactive or inconclusive.
Potency is the fitted concentration of half-maximal effect.

Regarding `NC(=O)Cc1cccc(C(=O)c2ccccc2)c1N`, the Potency result in [1], in experiment [2], in experiment [3], in experiment [4], in experiment [5] and in experiment [6] was “inactive” each time. Moreover, in [7], the Potency result was “inactive”. In addition, the activity (max response) in experiment [8] was 0.0063%.
As for `c1coc(CNc2ncnc3nc[nH]c23)c1`, the Potency entry in experiment [1], in [2], in experiment [4], in experiment [5], in experiment [6] and in experiment [7] was “inactive” each time. The Potency entry in experiment [9], in [10] and in experiment [11] was “inactive” in each case. Besides, the activity (max response) in [8] is -0.681%.
Consider `C[C@](Cc1c[nH]c2ccccc12)(NC(=O)OC1C2CC3CC(C2)CC1C3)C(=O)NC[C@H](NC(=O)CCC(=O)O)c1ccccc1` (stereo partly specified), for which the Potency result in experiment [1], in experiment [3], in [4], in [5], in [7] and in [9] was “inactive” in each case. Besides, the Potency entry in experiment [10] and in experiment [12] was “inactive” each time. Moreover, in experiment [8], the activity (max response) was 0.678%.
Turning to `COc1cc(C(C)C)c2c(c1)S(=O)(=O)N(COc1cc(=O)n3cccc(OCCN4CCCCC4)c3n1)C2=O`, the Potency in [1] is 20.9 µM (active); in [12], 17.8 µM (active). Besides, the Potency result in [2], in experiment [5], in [7], in [9], in experiment [10] and in experiment [11] was “inactive” each time.
In the case of `O=c1cc(N2CCOCC2)oc2c(-c3cccc4c3sc3ccccc34)cccc12`, the Potency in experiment [1] was 1.48 µM (active); in experiment [8], 25.1 µM (active); in [12] it was 12.6 µM (active). Further, the Potency result in [2], in experiment [4], in experiment [5], in experiment [6] and in [7] was “inactive” each time.
As to `CC(C(=O)O)c1ccc(-c2ccccc2)c(F)c1` (stereo unspecified), the Potency result in experiment [1], in experiment [2], in experiment [3], in experiment [4] and in experiment [12] was “inactive” in each case. Further, the Potency in experiment [9] is 14.8 µM (active). In addition, in experiment [8], the activity (max response) is -8.73%.
Consider `CS(=O)(=O)c1ccc(C2=C(c3ccccc3)C(=O)OC2)cc1`, for which the Potency entry in [1], in experiment [2], in experiment [3], in experiment [5], in experiment [6] and in experiment [7] was “inactive” each time. The Potency result in experiment [12] was “inactive”. Further, the Potency is 16.6 µM (active) in experiment [10] and 10.5 µM (active) in experiment [11]. For the same compound, in experiment [8], the activity (max response) is -9.09%.
For `COc1ccnc(CS(=O)c2nc3ccc(OC(F)F)cc3[nH]2)c1OC` (stereo unspecified), the Potency entry in experiment [1], in experiment [3], in experiment [4], in experiment [6], in experiment [7] and in experiment [9] was “inactive” in each case. Also, the Potency result in experiment [10], in experiment [11] and in experiment [12] was “inactive” throughout. Also, in experiment [8], the activity (max response) was -15.5% and -5.64%.
For the compound `O=C(NCC1CN(c2ccc(N3CCOCC3=O)cc2)C(=O)O1)c1ccc(Cl)s1` (stereo unspecified), the Potency result in experiment [1], in experiment [9], in experiment [10], in experiment [11] and in experiment [12] was “inactive” throughout. Also, the Potency is 0.418 µM (active) in experiment [2], 2.96 µM (active) in experiment [5] and 2.96 µM (active) in experiment [7]. Further, the activity (max response) in experiment [8] was -21.7% and -9.76%.
On to `NS(=O)(=O)c1cccc2c1C(=O)c1cccc(O)c1C2=O`, for which the Potency in [1] is 0.525 µM (active); in experiment [3], 23.5 µM (active); in [4] it was 20.9 µM (active); in experiment [5], 26.4 µM (active); in experiment [6], 26.4 µM (active); in [9], 6.62 µM (active). Further, the Potency was 1.48 µM (active) in [10], 0.372 µM (active) in experiment [11], 1.26 µM (active) in [8] and 0.631 µM (active) in experiment [12].
Turning to `CCOC(=O)[C@@H](N)CCC(=O)N[C@@H](CSCc1ccccc1)C(=O)N[C@@H](C(=O)OCC)c1ccccc1`, in [1], the Potency is 5.9 µM (active). Also, the Potency result in experiment [3], in [5], in [6], in experiment [10] and in experiment [11] was “inactive” each time. For the same compound, the activity (max response) in experiment [8] is -10.6%.
As for `N[C@@H](Cc1ccc(O)c(O)c1)C(=O)O`, the Potency entry in [1], in experiment [2], in experiment [3], in [5], in experiment [6] and in experiment [9] was “inactive” throughout. Moreover, the Potency result in [10], in experiment [11] and in [12] was “inactive” each time. Also, in [8], the activity (max response) was 3.64%.
Turning to `CC(C)(C)c1cc(NC(=O)Nc2ccc(-c3cn4c(n3)sc3cc(OCCN5CCOCC5)ccc34)cc2)no1`, the Potency entry in [1], in experiment [2], in experiment [3], in experiment [5], in experiment [6] and in experiment [7] was “inactive” in each case. In [12], the Potency result is “inactive”. The activity (max response) in experiment [8] is 1.45%.
`COc1c(Cl)cc2c([nH]c3cnccc32)c1NC(=O)c1cccnc1C`: the Potency in experiment [1] was 20.9 µM (active). Further, the Potency entry in experiment [4], in [5], in experiment [6], in [7], in [11] and in experiment [12] was “inactive” throughout. Also, the activity (max response) in [8] was -4.78%.
Consider `Cc1cn2cc(C(=O)N(C)CCO)cc(N[C@@H]3CCOc4cccc(C)c43)c2n1`, for which, in experiment [1], the Potency was 2.95 µM (active). Moreover, the Potency result in experiment [3], in experiment [4], in experiment [5], in experiment [6], in [7] and in experiment [9] was “inactive” each time. Also, the Potency result in experiment [10], in experiment [11] and in experiment [12] was “inactive” each time. The activity (max response) in [8] is -15%.
Turning to `COc1ccc(S(=O)(=O)Nc2cc(-c3c(O)ccc4ccccc34)c(O)c3ccccc23)cc1`, the Potency in [1] was 1.18 µM (active); in experiment [4] it was 20.9 µM (active); in experiment [5], 16.6 µM (active); in experiment [6] it was 18.7 µM (active); in experiment [7] it was 20.9 µM (active); in [9], 14.8 µM (active). The Potency in [10] was 7.43 µM (active); in experiment [11] it was 14.8 µM (active); in experiment [12], 28.2 µM (active).
For the compound `NC[C@H]1O[C@H](O[C@@H]2[C@@H](O)[C@@H](O[C@H]3O[C@H](CO)[C@@H](O)[C@H](N)[C@@H]3O)[C@H](N)C[C@@H]2N)[C@H](O)[C@@H](O)[C@H]1O`, the Potency in experiment [1] is 1.05 µM (active). The Potency result in experiment [2], in experiment [4], in experiment [5], in [6], in experiment [7] and in [9] was “inactive” each time. For the same compound, the Potency result in experiment [10], in experiment [11] and in experiment [12] was “inactive” in each case. Also, the activity (max response) in experiment [8] was 12.9%.
As for `O=C(O)C(O)Cc1ccc(O)c(O)c1` (stereo unspecified), the Potency was 17.1 µM (active) in experiment [1] and 13.2 µM (active) in [3]. Moreover, the Potency result in experiment [2], in experiment [5], in experiment [6], in experiment [7] and in [12] was “inactive” throughout. Moreover, the activity (max response) in [8] is -1.27%.
